About 83,000 compounds went through this panel and 20% of them were active in at least one assay; those are over-represented in the sample as a whole.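 Testing used 96-well plates and a 48-hour single-concentration exposure. Example: -40 means 40% of the starting cells died.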 The source made the active and inactive calls. How the source made its calls: active means growth percent below 10; inactive means the rest.
These compounds were tested on HCC-2998 colon (assay: NCI-60 one-dose screen, 48 h (100 = growth as untreated, 0 = no growth, -100 = all killed)). Conditions: 10 µM unless noted.
In the case of `COc1ccc(C(c2cc(OC)c(OC)c(OC)c2)N2CCN(Cc3ccccc3)CC2)cc1` (centres undefined), the growth is reported as 91.9% (inactive). With `COc1ccc2nc(SCC(=O)Nc3ccccc3C)[nH]c2c1` the growth was 106% (inactive). With `N/C(=N\c1nc2ccccc2s1)NC(=NC1CCCCC1)NC1CCCCC1` the growth was -88.6% (active). In the case of `CSCCC(NC(=O)c1ccccc1)C(=O)N/N=C1\S/C(=C/c2ccc(Cl)cc2)C(=O)N1C` (centres undefined), the growth is reported as 96.7% (inactive). `S=c1[nH]c2cc(Cl)ccc2o1` was tested, and the growth was 115% (inactive). In the case of `COc1ccc(-c2cc(C(=O)N3N=C(c4ccc(N)cc4)CC3c3ccccc3)c3ccccc3n2)cc1` (centres undefined), the growth is reported as 59.9% (inactive). With `Cn1c(=O)c2c(nc(NC3=NS(=O)(=O)c4ccccc43)n2Cc2ccccc2)n(C)c1=O` the growth was 107% (inactive). For `O=C(Nc1cccnc1Nc1ccc(Cl)cc1)c1cn(Cc2ccc(F)cc2)nn1`, the growth was 100% (inactive). With `Cc1c2cc[nH]c(=O)c2c(C)c2c1[nH]c1ccc(OC(=O)c3ccccc3)cc12` the growth was 57.7% (inactive). For `N=C(N)c1ccc(-c2ccc(-c3ccc(Cl)cc3Cl)s2)cc1F`, the growth was -81.7% (active). For `COc1ccc2cc(Cn3cc[n+](Cc4ccc5ccccc5c4)c3)ccc2c1`, the growth was 26.7% (inactive). For `COC(=O)c1c2c(n3ccc(C)cc13)C(=O)c1ccccc1C2=O`, the growth was 94.6% (inactive). `CNC(=O)c1cc(Oc2ccc3nc(NC(=O)Nc4ccc(Cl)c(Cl)c4)sc3c2)ccn1` was tested, and the growth was 63.4% (inactive). For `Cc1c(Cl)cccc1C(=O)Nc1nc2c(s1)CN(C(=O)Nc1cccc(C(F)(F)F)c1)CC2`, the growth was 11.7% (inactive).

Source: PubChem BioAssay (NCI)
